Data on twelve compounds can be found in PubChem BioAssay (EPA / NIEHS).

Each structure is given as a SMILES string. Several values for one entry are separate records, joined by “and”; a condition that tells them apart may be missing. Equal entries are not always repeated. Records with an inconclusive call do not appear. Activity calls are given as the source filed them. The calls were made as follows, unless noted: active = hit-call score of the fitted dose curve at least 0.9, where 1 is the maximum; inactive = score below 0.9.

Assay [1] is described as follows: CCTE_Shafer_MEA_acute_cross_correlation_HWHM: CCTE's Neural Acute Assay for Cross Correlation at Half Width at Half Maximum, Shafer Lab (AID 2284026).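 Also: percent change per well from pre-dose baseline in spike cross-correlogram half width; hits are a decrease in cross-correlogram half width relative to DMSO.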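 As to outcome: spontaneous network firing of rat primary cortical neurons on multiwell microelectrode arrays.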 An outline of the steps: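 Percent change in cross-correlogram half width at half maximum, narrower meaning more synchrony, was derived per well from paired 40-min recordings before and during exposure to 0.03-40 uM compound in rat cortical cultures at 37 C.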

Assay [2] is described as follows: CCTE_Shafer_MEA_acute_synchrony_index: CCTE's Neural Acute Assay for Synchrony, Shafer Lab (AID 2284027).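 Also: network synchrony index of spontaneous spiking in primary rat cortical neurons on MEAs; fitted for loss of signal so actives lower synchrony relative to DMSO.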 An outline of the steps: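 Plates equilibrated 20 min at 37 C, baseline recorded 40 min, compound (0.03-40 uM) added, then 40 min more recorded. Cells: primary rat cortical neurons, DIV 13 or 15. Per-well synchrony index change analysed in negative direction against DMSO.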

In assay [3] the target is Estrogen receptor (Homo sapiens) (UniProt P03372). The assay is described as follows: CCTE_Deisenroth_AIME_384WELL_LUC_Active: CCTE's 384-well Estrogen Receptor Transactivation Assay with AIME metabolic competence (ERTA luciferase; metabolism positive), Deisenroth Lab (AID 2284030; active = hit-call score of the fitted dose curve at least 0.9, where 1 is the maximum). An outline of the steps: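 Estrogenic luciferase signal in VM7Luc4E2 cells is measured at 24 hour, after chemicals have been preconditioned 2 hours with PB/BNF-induced rat hepatic S9 in alginate. Gain of signal is fitted relative to 17beta-estradiol, across 0.002 - 200 uM.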
Estrogen receptor (Homo sapiens), sequence (P03372 whole entry, looked up): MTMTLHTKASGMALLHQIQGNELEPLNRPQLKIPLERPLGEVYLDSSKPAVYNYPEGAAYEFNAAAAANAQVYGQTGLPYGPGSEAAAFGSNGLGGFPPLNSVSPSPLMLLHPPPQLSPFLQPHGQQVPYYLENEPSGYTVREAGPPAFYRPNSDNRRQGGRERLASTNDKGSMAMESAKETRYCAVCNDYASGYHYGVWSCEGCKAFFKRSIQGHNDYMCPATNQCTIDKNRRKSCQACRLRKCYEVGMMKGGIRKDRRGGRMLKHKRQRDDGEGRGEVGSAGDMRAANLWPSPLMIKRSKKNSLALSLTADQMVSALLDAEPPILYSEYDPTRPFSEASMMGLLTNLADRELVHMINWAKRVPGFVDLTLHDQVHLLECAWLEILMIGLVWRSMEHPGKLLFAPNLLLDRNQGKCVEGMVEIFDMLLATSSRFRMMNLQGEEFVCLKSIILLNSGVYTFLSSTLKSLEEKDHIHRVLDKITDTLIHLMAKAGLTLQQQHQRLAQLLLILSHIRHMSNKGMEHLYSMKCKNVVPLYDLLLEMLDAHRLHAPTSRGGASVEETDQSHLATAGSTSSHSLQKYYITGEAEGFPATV

Assay [4] is described as follows: CCTE_Shafer_MEA_dev_firing_rate_mean: CCTE's Neural Network Formation Assay for Mean Firing Rate, Shafer Lab (AID 2284031).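 As to AC50: curve fitted for loss of firing so AC50 reflects decreased mean firing rate.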 An outline of the steps:
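Steps: seed rat cortical cells (1.5 x 10^5/well) with laminin on PEI-coated MEA; dose day 0; record DIV 5/7/9/12, full media and compound exchange after DIV 5 and 9 recordings; compute well-mean firing rate AUC.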

Assay [5] concerns the target Estrogen receptor (Homo sapiens) (UniProt P03372). Nature of the assay: CCTE_Deisenroth_AIME_384WELL_LUC_Inactive: CCTE's 384-well Estrogen Receptor Transactivation Assay without AIME metabolic competence (ERTA luciferase; metabolism negative), Deisenroth Lab (AID 2284038; active = hit-call score of the fitted dose curve at least 0.9, where 1 is the maximum;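 also: hits raise estrogen receptor luciferase signal so potencies reflect agonists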). An outline of the steps:
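VM7Luc4E2 ER transactivation, luciferase bioluminescence after 24 h, using medium pre-incubated 2 h with S9-free alginate microspheres. Concentrations 0.002–200 uM; gain of signal fitted relative to 17beta-estradiol.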

The nature of assay [6]: CCTE_Deisenroth_AIME_384WELL_CTox_Inactive: Cytotoxicity Assessment (CTOX) in CCTE's 384-well Estrogen Receptor Transactivation Assay without AIME metabolic competence (metabolism negative), Deisenroth Lab (AID 2284039; active = hit-call score of the fitted dose curve at least 0.9, where 1 is the maximum;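 also: cell viability via live-cell protease substrate cleaved to fluorescent probe; cells exposed 24 h to medium preincubated 2 h with alginate-water beads without S9; loss of fluorescence signal means loss of viability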). An outline of the steps:
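Fluorescent protease-substrate viability readout after 24 h exposure of VM7Luc4E2 cells to conditioned medium. Chemicals (0.002–200 uM) first sat 2 h over alginate-water beads, no S9. Data fitted bidirectionally, loss of signal meaning viability loss.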

Assay [7] is described as follows: CCTE_Shafer_MEA_dev_active_electrodes_number: CCTE's Neural Network Formation Assay for Number of Active Electrodes, Shafer Lab (AID 2284040; active = hit-call score of the fitted dose curve at least 0.9, where 1 is the maximum;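 as to AC50: potency for loss of active electrodes versus DMSO so lower counts are hits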). In short, it runs like this:
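Counts electrodes per well firing at least 5 spikes/min, recorded on days 5, 7, 9 and 12 in rat cortical cultures dosed continuously from plating (treatment refreshed DIV 5, 9). Value is the area under the curve over recordings, fitted downward relative to DMSO.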

The target in assay [8] is Estrogen receptor (Homo sapiens) (UniProt P03372). Nature of the assay: CCTE_Deisenroth_AIME_384WELL_LUC_Shift: CCTE's 384-well Estrogen Receptor Transactivation Assay with AIME metabolic competence data shift (ERTA luciferase; difference in metabolism positive and negative), Deisenroth Lab (AID 2284041).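 Also: shift is response with S9 minus without S9 so positive means metabolism raised ER signal.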 An outline of the steps:
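Here, parent compounds undergo 2 h phase I metabolism by PB/BNF-induced rat S9 before 24 h transactivation in VM7Luc4E2 cells; the curve models S9-positive minus S9-negative response over a 10-point series.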

The nature of assay [9]: CCTE_Shafer_MEA_dev_burst_rate: CCTE's Neural Network Formation Assay for Burst Rate, Shafer Lab (AID 2284042).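 As to AC50: potency for loss of burst rate below DMSO control.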 An outline of the steps: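 Exposure ran continuously over 12 days of network development in rat cortical cultures, with compound refreshed during full media changes on DIV 5 and 9. Single-electrode bursts per recording time, well-mean over active electrodes, trapezoidal AUC across days 5–12, fitted downward relative to DMSO.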

Assay [10] is described as follows: CCTE_Shafer_MEA_dev_bursting_electrodes_number: CCTE's Neural Network Formation Assay for Number of Bursting Electrodes, Shafer Lab (AID 2284043; active = hit-call score of the fitted dose curve at least 0.9, where 1 is the maximum;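 as to AC50: potency is for loss of bursting electrodes relative to DMSO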). An outline of the steps:
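Counted: electrodes with burst rate ≥1 per 2 min in each well. Cells: primary rat cortex, 1.5 x 10^5/well, on 16-electrode MEA wells. Exposure: DIV 0–12, compound renewed DIV 5 and 9. Recording days 5, 7, 9, 12; AUC vs DMSO baseline.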

Assay [11] in a line: CCTE_Shafer_MEA_dev_per_burst_interspike_interval: CCTE's Neural Network Formation Assay for Burst Interspike Interval, Shafer Lab (AID 2284044).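 Also: mean spike spacing inside bursts as AUC over recordings on days 5 7 9 12.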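 As to AC50: potency for a decrease of within-burst interspike interval below DMSO level.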 In short, it runs like this: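 Spontaneous activity of maturing rat cortical networks is recorded on DIV 5, 7, 9 and 12 under chronic compound exposure beginning at plating. Endpoint: burst interspike interval well-mean, collapsed into trapezoidal AUC and fitted in the negative direction relative to DMSO.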

A short description of assay [12]: CCTE_Shafer_MEA_dev_burst_duration_mean: CCTE's Neural Network Formation Assay for Mean Burst Duration, Shafer Lab (AID 2284045). In short, it runs like this: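 Network-formation assay in primary rat cortical neurons; treatment spans twelve days of development. Mean burst duration per well is integrated by trapezoidal AUC and fitted in the loss-of-signal direction against DMSO baseline.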

Assay [13] is described as follows: CCTE_Shafer_MEA_dev_interburst_interval_mean: CCTE's Neural Network Formation Assay for Mean Interburst Interval, Shafer Lab (AID 2284046).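 Also: curve fitted for decrease in interburst interval relative to DMSO.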 An outline of the steps: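 Primary rat cortical neurons on PEI-coated 48-well MEA plates (laminin added with cells at plating) (16 electrodes/well), exposed from plating day 0 with renewal at DIV 5 and 9. Mean inter-burst interval averaged over bursting electrodes, AUC across days 5, 7, 9, 12; DMSO baseline.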

A short description of assay [14]: CCTE_Shafer_MEA_dev_network_spike_number: CCTE's Neural Network Formation Assay for Number of Network Spikes, Shafer Lab (AID 2284048).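 Also: synchronized bursts across electrodes counted on days 5 7 9 12 and integrated as AUC.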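 As to AC50: fit as a loss of signal meaning fewer network spikes than DMSO.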 In short, it runs like this:
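Extracellular recordings from 16-electrode wells track network formation in rat cortical cultures under continuous treatment from plating. The endpoint is network spike number, expressed as AUC across DIV 5–12 relative to DMSO vehicle.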

The nature of assay [15]: CCTE_Shafer_MEA_dev_network_spike_peak: CCTE's Neural Network Formation Assay for Mean Number of Electrodes in Network Spike, Shafer Lab (AID 2284049).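 As to AC50: fitted for loss of signal meaning fewer electrodes in network spikes than DMSO.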 In short, it runs like this:
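Continuous 12-day exposure of rat cortical cultures, starting at plating, on MEA plates. Endpoint: electrodes participating in network-spike peaks, AUC across DIV 5–12, DMSO as negative control.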

Assay [16] in a line: CCTE_Shafer_MEA_dev_inter_network_spike_interval_mean: CCTE's Neural Network Formation Assay for Mean Inter-network Spike Interval, Shafer Lab (AID 2284047). In short, it runs like this: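 Mean time between consecutive network-spike peaks, recorded extracellularly (adaptive spike detection) on DIV 5, 7, 9 and 12, summarized as trapezoidal AUC. Rat cortical cultures on MEAs dosed continuously days 0–12, re-dosed at feeds; loss-of-signal fit relative to DMSO.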

Assay [17] addresses Estrogen receptor (Homo sapiens) (UniProt P03372). Nature of the assay: CCTE_Deisenroth_AIME_96WELL_LUC_Inactive: CCTE's 96-well Estrogen Receptor Transactivation Assay without AIME metabolic competence (ERTA luciferase; metabolism negative), Deisenroth Lab (AID 2284025; active = hit-call score of the fitted dose curve at least 0.9, where 1 is the maximum). An outline of the steps:
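Metabolism-negative arm: chemicals (0.002–200 uM, 10 points) incubated 2 h with alginate-water microspheres, then medium moved onto VM7Luc4E2 cells for 24 h luciferase read-out. Positive direction vs 17beta-estradiol; n≥4 experiments.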

Assay [18] can be described thus: CCTE_Deisenroth_AIME_96WELL_CTox_Active: Cytotoxicity Assessment (CTOX) in CCTE's 96-well Estrogen Receptor Transactivation Assay with AIME metabolic competence (metabolism positive), Deisenroth Lab (AID 2284028; active = hit-call score of the fitted dose curve at least 0.9, where 1 is the maximum). In short, it runs like this: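 Cytotoxicity in VM7Luc4E2 breast cells after 24 h exposure to medium from a 2 h metabolic pre-incubation with induced rat hepatic S9 in alginate microspheres; fluorescent live-cell protease readout, 10-point series 0.002–200 uM, n=4.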

Assay [19] is described as follows: CCTE_Deisenroth_AIME_96WELL_CTox_Inactive: Cytotoxicity Assessment (CTOX) in CCTE's 96-well Estrogen Receptor Transactivation Assay without AIME metabolic competence (metabolism negative), Deisenroth Lab (AID 2284029; active = hit-call score of the fitted dose curve at least 0.9, where 1 is the maximum). An outline of the steps: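 Metabolism-negative mode: alginate-water lids without rat S9, 2 h pre-incubation of 10-point series (0.002 - 200 uM). Conditioned medium on VM7Luc4E2 cells 24 h; loss of fluorescent live-cell protease signal marks cytotoxicity.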

The test system of the next assay is DIO2 (gene 1734). The assay is described as follows: CCTE_GLTED_hDIO2: CCTE's human Deiodinase 2 (DIO2) Inhibition Assay, Great Lakes Toxicology and Ecology Division (GLTED) Lab (AID 2284050; active = hit-call score of the fitted dose curve at least 0.9, where 1 is the maximum). An outline of the steps:
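Inhibition is judged by reduced iodide release: uninhibited human DIO2 frees iodide from substrate over 3 h, measured afterward by Sandell-Kolthoff colorimetry. Iodinated chemicals or nitrite, iron and thiocyanate may interfere.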

On to `CCC(C)(CC)c1cc(NC(=O)c2c(OC)cccc2OC)on1`, for which the concentration at half-maximal activity (AC50) in assay [1] is 11.4 µM (active). Also, the compound was called inactive in [2].

Consider `ClC1=C(Cl)[C@]2(Cl)[C@@H]3[C@H]4C[C@H]([C@@H]5O[C@H]45)[C@@H]3[C@@]1(Cl)C2(Cl)Cl`, for which the AC50 is 0.0859 µM (active) in [1], 0.0248 µM (active) in assay [2], 2.76 µM (active) in [3] and 1.75 µM (active) in assay [8]. The compound was classed as inactive in assay [4], in assay [5], in assay [6], in assay [7], in assay [9] and in assay [10]. The call in [11], in [12], in assay [13], in assay [14] and in [15] was inactive.

`ClC(Cl)=C(c1ccc(Cl)cc1)c1ccc(Cl)cc1`: the compound was called inactive in assay [1], in assay [2], in [12] and in assay [16]. For the same compound, the half-maximal activity concentration (AC50) in assay [4] is 4.06 µM (active); in [7] it was 4.01 µM (active); in assay [9] it was 4.06 µM (active); in [10] it was 5.08 µM (active); in assay [11], 7.73 µM (active); in assay [13], 7.75 µM (active). The AC50 in assay [14] is 1.23 µM (active); in assay [15] it was 4 µM (active).

As to `c1cc2ccc3cccc4ccc(c1)c2c34`, the values for the half-maximal activity concentration (AC50) in assay [17] and in assay [6] were 42.1 µM (active) and 0.0782 µM (active), respectively. Also, the result in assay [18], in assay [19], in assay [3], in assay [4], in assay [5] and in assay [7] was inactive. In addition, the outcome in assay [8], in assay [9], in assay [10], in assay [11], in assay [12] and in assay [13] was inactive. Moreover, the compound was classed as inactive in assay [16], in assay [14] and in [15].

In the case of `CCCCCCCCCc1ccc(O)cc1`, the AC50 in assay [1] was 20 µM (active); in [2], 20.9 µM (active); in assay [3], 26.3 µM (active); in assay [5], 24.5 µM (active); in [6] it was 146 µM (active); in [8], 31.4 µM (active). Further, in the assay on DIO2 (gene 1734), the AC50 was 136 µM (active).

Take `CCSC(=O)N(CC)C1CCCCC1`: the AC50 is 8.09 µM (active) in assay [1] and 3.61 µM (active) in assay [2].

With `CC(C)C(=O)OCC(C)(C)C(OC(=O)C(C)C)C(C)C` (stereo not drawn), the outcome in assay [1] and in [2] was inactive.

As for `CC(c1ccc(O)cc1)(c1ccc(O)cc1)c1ccc(O)cc1`, the AC50 in assay [1] is 33.4 µM (active); in assay [2], 28.8 µM (active).

With `COc1ccc(O)c(C(C)(C)C)c1`, the AC50 was 15 µM (active) and 2.79 µM (active) and 32.2 µM (active) in assay [1]; 15 µM (active) and 3.93 µM (active) and 33 µM (active) in assay [2]. Further, the call in assay [3], in [4], in assay [5], in assay [8], in [9] and in [11] was inactive. Moreover, the call in assay [12], in assay [13], in assay [16], in [14] and in assay [15] was inactive.

For `O=C(NC(=O)c1c(F)cccc1F)Nc1cc(Cl)c(OC(F)(F)C(F)F)c(Cl)c1`, the result in [1] and in [2] was inactive.

With `Clc1ccc(C(Cl)(Cl)Cl)cc1`, the compound was called inactive in assay [1], in assay [2], in assay [3], in assay [5], in assay [6] and in assay [8]. The half-maximal activity concentration (AC50) in the assay on DIO2 (gene 1734) was 61.7 µM (active).

As for `CCC(C)c1cc([N+](=O)[O-])cc([N+](=O)[O-])c1O` (stereo not drawn), the compound was classed as inactive in assay [1] and in assay [2].

As a reminder, the AC50 is the concentration giving half of the maximal activity seen.
